Results taken from PubChem BioAssay AID1159580 (chemical genetic matrix, 2015).
Several values for one entry are separate records, joined by “and”; a condition that tells them apart may be missing. Identical values can stand only once. The whole screen tested about 5,500 compounds, of which about 2,000 (36%) were called active. About 18% were inconclusive and are not listed. No stated cut-off is given here; in the data, active means normalized growth mostly below about 0.91 (no sharp cut-off); inconclusive means no clear call, values can overlap the other calls; inactive means mostly above about 0.92. The list shows a part of the results.

Test: chemical genetic growth profiling, strain panel (AID 1159580);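 further: tested at 20 µM; growth read once vehicle control cultures reached saturation at 30 °C; 1 = growth at the plate median or of vehicle wells; lower values mean less growth of the strain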
Details: S. cerevisiae deletion strains, growth OD

Measured: normalized growth

CC1(C)O[C@H]2[C@H](O)C[C@](O)(C(N)=O)C[C@H]2O1
inactive: locus YAL013W, strain DEP1, hits give low values 1.01 | locus YAL021C, strain ccr4, hits give low values 0.996 | locus YAL026C, strain drs2, hits give low values 1.04 | locus YAL030W, strain snc1, hits give low values 1.01 | locus YBL061C, strain skt5, hits give low values 1.01 | locus YBR009C, strain hhf1, hits give low values 1.02 | locus YBR021W, strain FUR4, hits give low values 1.02 | locus YBR023C, strain chs3, hits give low values 1.02 | locus YBR171W, strain sec66, hits give low values 1.03 | locus YBR229C, strain ROT2, hits give low values 1.03 | locus YBR231C, strain swc5, hits give low values 1.01 | locus YBR279W, strain paf1, hits give low values 1.01 | locus YCL011C, strain gbp2, hits give low values 1.01 | locus YCL016C, strain dcc1, hits give low values 1.01 | locus YCL029C, strain bik1, hits give low values 1.04 | locus YCL061C, strain MRC1, hits give low values 1.01 | locus YCL069W, strain vba3, hits give low values 1.02 | locus YCR088W, strain abp1, hits give low values 1.01 | locus YDL005C, strain med2, hits give low values 1.01 | locus YDL035C, strain GPR1, hits give low values 1.05 | locus YDL040C, strain nat1, hits give low values 1.01 | locus YDL074C, strain BRE1, hits give low values 1.12 | locus YDL101C, strain DUN1, hits give low values 1.03 | locus YDL185W, strain tfp1, hits give low values 1.02 | locus YDL192W, strain arf1, hits give low values 1.05 | locus YDR001C, strain nth1, hits give low values 1.01 | locus YDR069C, strain doa4, hits give low values 1.01 | locus YDR101C, strain arx1, hits give low values 1.01 | locus YDR137W, strain rgp1, hits give low values 1.04 | locus YDR159W, strain sac3, hits give low values 1.06 | locus YDR162C, strain NBP2, hits give low values 1.04 | locus YDR195W, strain ref2 1.01 | locus YDR297W, strain sur2, hits give low values 1.01 | locus YDR318W, strain mcm21, hits give low values 1.04 | locus YDR334W, strain swr1, hits give low values 1.03 | locus YDR335W, strain msn5, hits give low values 1.02 | locus YDR388W, hits give low values 1.01 | locus YDR392W, strain spt3, hits give low values 0.959 | locus YDR502C, strain sam2, hits give low values 1.03 | locus YEL003W, strain gim4, hits give low values 1.02 | locus YEL037C, strain rad23, hits give low values 1.02 | locus YEL061C, strain CIN8 (second series), hits give low values 1.02 | locus YER015W, strain faa2, hits give low values 1.02 | locus YER016W, strain bim1, hits give low values 1.01 | locus YER110C, hits give low values 1.03 | locus YER111C, strain swi4, hits give low values 0.996 | locus YER155C, strain BEM2 (second series), hits give low values 1.03 | locus YER155C, strain BEM2, hits give low values 0.997 | locus YER167W, strain BCK2, hits give low values 1.02 | locus YFR010W, strain ubp6, hits give low values 1.04 | locus YGL078C, strain dbp3, hits give low values 1.04 | locus YGL086W, strain mad1, hits give low values 1.01 | locus YGL167C, strain pmr1, hits give low values 1.02 | locus YGL173C, strain kem1, hits give low values 1.03 | locus YGL227W, strain vid30, hits give low values 1.01 | locus YGL240W, strain doc1, hits give low values 1.01 | locus YGL248W, strain PDE1, hits give low values 1.05 | locus YGL253W, strain hxk2, hits give low values 1.03 | locus YGR078C, strain PAC10, hits give low values 1.04 | locus YGR135W, strain pre9, hits give low values 1.05 | locus YGR252W, strain gcn5, hits give low values 1.09 | locus YHR013C, strain ard1, hits give low values 1.02 | locus YHR027C, strain rpn1, hits give low values 1.03 | locus YHR030C, strain SLT2, hits give low values 1.01 | locus YHR079C, strain IRE1 (second series), hits give low values 1.03 | locus YHR079C, strain IRE1, hits give low values 0.99 | locus YHR094C, strain hxt1, hits give low values 1.02 | locus YHR129C, strain ARP1, hits give low values 1.04 | locus YHR142W, strain chs7, hits give low values 1.03 | locus YHR200W, strain rpn10, hits give low values 1.05 | locus YIL066C, strain RNR3, hits give low values 1.03 | locus YIL073C, strain SPO22, hits give low values 1.16 | locus YIL125W, strain kgd1, hits give low values 1.01 | locus YIR030C, strain dcg1, hits give low values 1.03 | locus YJL092W, strain hpr5, hits give low values 1.01 | locus YJL095W, strain BCK1 (second series), hits give low values 1.02 | locus YJL095W, strain BCK1, hits give low values 1.1 and 1.02 | locus YJL115W, strain asf1, hits give low values 1.01 | locus YJL129C, strain trk1, hits give low values 1.01 | locus YJL134W, strain LCB3, hits give low values 1.01 | locus YJL154C, strain vps35, hits give low values 1.02 | locus YJL164C, strain tpk1, hits give low values 1.02 | locus YJL166W, strain qcr8, hits give low values 1.02 | locus YJL168C, strain set2, hits give low values 1.02 | locus YJL187C, strain SWE1 (second series), hits give low values 1.05 | locus YJL187C, strain SWE1, hits give low values 1.01 | locus YJR043C, strain POL32, hits give low values 1.05 | locus YJR066W, strain TOR1, hits give low values 0.951
